We go through 39 sequences from the supplement of paper PMC6555819.

The test system of this assay is THRa homodimer (NR concentration 90 nM). Put plainly: PBM binding z-score (relative to random genomic background probes); higher = stronger binding; sequences stand for … in GC…GCGATTGACAGCGTAGAATGAAGG
In a few lines: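 For binding z-scores, the reference was random background probes on custom Agilent 4×180K protein-binding microarrays. These arrays were incubated 1 h with ligand-free nuclear receptor dimers in PBS pH 7.4, 2% milk, 0.02% Triton X-100, 1 mM DTT, 0.2 mg/mL BSA and 0.4 mg/ml salmon testes DNA. Fluorescence was scanned after antibody detection of each partner (one per run) and regression-normalized.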
ATCTCTAGGTAAAGTCCAGTGAAAGATCGATAGA: the PBM binding z-score is 0.0822.

For the sequence AGAACGAGGGCAATGAGTTGATAGGACGGGTGGC, the PBM binding z-score was -0.116.

Take ATGTCTAGGTAAAAGTTCAGTGAATCCCGAGGAT: the PBM binding z-score came out at 0.0268.

On to ATACCAAGGGGATCGTGAGGTCGTTGATACTAAC, for which the PBM binding z-score was 1.66.

On to GCGACTGGGGCAAAGCAGGTTACCGTAAGGTTGG, for which the PBM binding z-score is -0.142.

The sequence ATAGCAAGGTGATCGTGAGGTCGTTGATACTAAC came in with a PBM binding z-score of 1.8.

Sequence TCATATAGGTAAAAGGTGAAAGTCGGTGTGGTAA showed a PBM binding z-score of 0.633.

AGAATGAGGTTATGCGTAGATCAGGGAAGAAAGT came in with a PBM binding z-score of 0.599.

In the case of CGTACGAGGGCATGAGTTGATAGCAAATGCCGAT, the PBM binding z-score is -0.172.

TCTTGTAGATCAAGCAGGTTAAGCAAGCCTGAGT came in with a PBM binding z-score of -0.299.

In the case of AATACAGGCTCACTAGGCCAGAGTAGGTACGAAT, the PBM binding z-score was -0.397.

GGAACGAGGGCCAAGTTGATAGCATCTGTCGACG: the PBM binding z-score was -0.99.

Consider CCTAGTTGGTCAGGAGGACACACACCGGATATGA, for which the PBM binding z-score was 1.43.

GCTTACGGGTCAAAGGTTATAGCTTGAATAGAAT gave a PBM binding z-score of -0.0839.

The sequence TATACAGGGTCAAAGGCCCGAGTACGAATGTCGA gave a PBM binding z-score of 0.794.

Sequence TCTATAAGTTGAAGGGCAACCGACGAGTCCGTTT registered a PBM binding z-score of 0.137.

CCAGACAGGTGAGCAGGTAACTCAGCCTCGATTA showed a PBM binding z-score of 0.165.

As for ACTAGCAGGCCAATTTTGGGTCACTCAAACAAAG, the PBM binding z-score came out at 1.24.

For the sequence CGTCCAAGTTCAAGGTCAGTGAAAGAGACTCGAA, the PBM binding z-score amounted to 2.47.

The sequence CGTCCAAGATCAAAGGTCAGTGAAGAGATGACGG yielded a PBM binding z-score of 0.239.

CGTCAAAGTTCAAGGTAACGTAACAGAAAGCAGC yielded a PBM binding z-score of 1.32.

For TGAATAAGGTTAAAGATCAGGGAACGTGGCGTCG, the PBM binding z-score turned out to be 0.616.

In the case of CGTCCAAGGTCAATGCTAGGTCAATGAAAGCATT, the PBM binding z-score is 3.59.

Sequence TAGCCTAGGTCATTGGGCCACTATAGTACGCATC returned a PBM binding z-score of 1.3.

On to GCACATAGGTAATACAAGGTGAAAGTCCGATTGT, for which the PBM binding z-score came to 1.02.

TCATATAGGTACAGGTGAAAGTCGAACGATATGA displayed a PBM binding z-score of -0.52.

CCTCGGAGGACAACAGGAGGCCAGAGCTGCCAGA: the PBM binding z-score is -0.155.

For CCTGCTAGGTCAGGGTCAGCTAATCTACAGTATG, the PBM binding z-score is 1.81.

In the case of GCAGAGAGGTGAAACGCAGGTAACTCAGGGTGGC, the PBM binding z-score was determined as 0.0883.

CGAACTAGGTCAGTGACAGGACAGTGAATAGTAA yielded a PBM binding z-score of 0.499.

GCTTATGGGTCAAAGGTTATAGCATGAATAGAAT had a PBM binding z-score of -0.168.

Sequence CCTTACGGGTCACTCCGGGTTATAGCATCGGAGT returned a PBM binding z-score of -0.126.

In turn, GGAACGAGGGCACGTTGATAGCAGAGTTTGATGG gave a PBM binding z-score of 0.0368.

For the sequence GGAACGAGGGCAAAGTTGATATCATCTGTCGACG, the PBM binding z-score is 0.0109.

The sequence ACTACTAGTTGAGACGAGGGCAACCGATAGGTTG gave a PBM binding z-score of 0.219.

Sequence CGTCCAAGGGCAAAGGTCAGTGAAGAGATGACGG displayed a PBM binding z-score of 0.298.

The sequence ATATGTAGGTTAGCTGGGTTCATTCAGACTAGGC yielded a PBM binding z-score of 0.442.

As for CCGAGTAGGTTATGGGTCATTCAGGCAACGGTGA, the PBM binding z-score amounted to 0.87.

Take GCTGCTAGGTCAGGGTGGTCAGCTAACGGGTACG: the PBM binding z-score amounted to 0.797.
